Screens: PubChem, National Center for Advancing Translational Sciences (NCATS)
HT1080 IDH1KD tx: toxicity to HT-1080 IDH1 knockdown cells (counter line); actives 2% (n = 360,000); Potency, µM (top dose mostly 46.1 µM), for inactives: at the highest dose activity, negative = toxicity, usual class: cytotoxic; HT-1080 IDH1 knockdown viability, ATP luminescence, 48 h;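 further: potency means the concentration at half of the fitted maximal effect; 0% = DMSO wells and -100% = cell-free medium wells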
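IDH1KD HT-1080 cells, 750/well, RPMI + 5% FBS; compound pinned after 2 h settling; 48 h, 37 °C; CellTiter-Glo luminescence; % activity normalised to DMSO and no-cell wells; curves fitted, classed by r2 and efficacy.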
IL-1B inflam inh: blocks inflammasome-driven IL-1 beta release; AID 743279; THP-1 LPS/ATP IL-1B secretion, AlphaLISA, 16 h; hits give low values; actives 4.7% (n = 360,000); activity change, % at 57.5 µM; in the data active means activity change below about -50%; inconclusive means mostly about -30% to -49%
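Secreted IL-1B measured by AlphaLISA bead assay after 16 h compound exposure of THP-1 cells; compounds (final up to 57.5 uM) added 1 h before LPS (250 ng/mL) and ATP (1.25 mM) stimulation; lower signal means less secretion.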
DT40 TDP1 no CPT: qHTS for Inhibitors of human tyrosyl-DNA phosphodiesterase 1 (TDP1): qHTS in cells in absence of CPT | DT40 Tdp1-/- hTDP1 cells, no CPT, ATP luminescence, 48 h | Potency, µM (top dose mostly 46.2 µM), inactives show top-dose activity change, negative = growth inhibition, actives largely listed as inhibitors | actives 15% (n = 420,000) | AID 686978, 2013; further: potency means the concentration at half of the fitted maximal effect; nearly all actives have a fitted effect of over 55% in size
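Cells were dispensed at 400 per well, compounds added by pin tool, plates incubated ≥48 hr at 37 °C, then CellTiter-Glo added for 30 min at room temperature before luminescence reading. Line: DT40 Tdp1-/- complemented with hTDP1; camptothecin omitted.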
TDP1 cell CPT: growth inhibition of DT40 Tdp1-/-;hTDP1 cells with camptothecin (screen for TDP1 inhibitors); Potency, µM (titrated, usually from 46.2 µM), for inactives: at the top dose activity change, negative = growth inhibition, actives largely listed as inhibitors; chicken DT40 Tdp1-/-;hTDP1 cells + 20 nM CPT, ATP luminescence, 48 h; actives 12% (n = 420,000); AID 686979; further: potency means the concentration at half of the fitted maximal effect; nearly all actives have a fitted effect of over 55% in size
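Cell growth measured by CellTiter-Glo luminescence after a minimum 48 h, 37 C compound exposure with 20 nM CPT in Tdp1-knockout DT40 cells stably expressing hTDP1, seeded 400/well; qHTS titration format.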
HT1080-NT tox: kills 2HG-producing HT-1080-NT fibrosarcoma cells | HT-1080-NT fibrosarcoma viability, CellTiter-Glo ATP luminescence, 48 h | Potency, µM (series often up to 46.1 µM), for inactives: at the highest dose activity, negative = less viability, hits mostly cytotoxic | actives 1.6% (n = 360,000);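 further: NT is the 2HG producing partner of a matched IDH1 knockdown line; potency means the concentration at half of the fitted maximal effect; 0% = DMSO-treated cells and -100% = media-only wells without cells; nearly all actives have a fitted effect of over 55% in size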
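Compounds were tested in concentration-response format on HT-1080-NT cells for 48 hours at 37 degrees C. Cell viability came from CellTiter-Glo luminescence; curves were classified by r2, response magnitude and activity.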
* marks the source's active call; other numbers are inactive results. Hits are enriched below; roughly 19% of the tested compounds scored in any of these assays. Unless noted, the call rests on the fitted dose curve; in most records, active means well fitted curve in the direction sought with a large enough effect; inconclusive means small, poorly fitted or top-dose-only effect, or another doubt; inactive means no such curve, though single readings can be large; an effect the other way counts as inactive or inconclusive. Unless noted, on the % scale 0 is the no-effect control and ±100 the full control effect.

`C=CCC1(CCCCC)C(=O)NC(=S)NC1=O` gave HT1080 IDH1KD tx 13%, IL-1B inflam inh 15, DT40 TDP1 no CPT -20%, TDP1 cell CPT 4% and HT1080-NT tox 5%.
For COc1cc2c(cc1O)CC1c3c(cc(O)c(OC)c3-2)CCN1C (stereo not drawn) the results were HT1080 IDH1KD tx 0%, IL-1B inflam inh inconclusive, DT40 TDP1 no CPT -25%, TDP1 cell CPT -28% and HT1080-NT tox -6%.
CCCCOP(=O)(OCCCC)C1(C)CC(=O)CC(C)(C)C1 (stereo not drawn) was read as HT1080 IDH1KD tx 0%, IL-1B inflam inh -11, DT40 TDP1 no CPT -25%, TDP1 cell CPT inconclusive and HT1080-NT tox -8%.
`COc1ccc(OCC(=O)N2CCN(Cc3nc4cc([N+](=O)[O-])ccc4n3C)CC2)cc1` gave HT1080 IDH1KD tx -6%, IL-1B inflam inh -8, DT40 TDP1 no CPT inconclusive, TDP1 cell CPT 15µM* and HT1080-NT tox -7%.
For Cc1ccc(CN2C(=O)c3ccccc3Sc3ccc(C(=O)N4CCC5(CC4)OCCO5)cc32)cc1 the results were DT40 TDP1 no CPT 23µM* and TDP1 cell CPT inconclusive.
For COc1ccc(OC)c(N2C(=O)/C(=C/c3ccco3)C(=O)NC2=S)c1 the results were HT1080 IDH1KD tx -3%, IL-1B inflam inh 15, DT40 TDP1 no CPT -27%, TDP1 cell CPT -21% and HT1080-NT tox -3%.
CCN(CCCl)c1cc(CN(C)C)cc(NC(=O)c2ccc(C(=O)Nc3cc(CN(C)C)cc(N(CC)CCCl)c3)cc2)c1 was read as HT1080 IDH1KD tx 2.9µM*, IL-1B inflam inh -94*, DT40 TDP1 no CPT 0.18µM*, TDP1 cell CPT 0.18µM* and HT1080-NT tox 7.3µM*.
Screening CCOc1cc(C)cc2oc(=O)c3c(c12)CCCC3 returned HT1080 IDH1KD tx -1%, IL-1B inflam inh 10, DT40 TDP1 no CPT 7%, TDP1 cell CPT 0% and HT1080-NT tox -3%.
Screening c1ccc(OCC2CO2)cc1 (stereo not drawn) returned HT1080 IDH1KD tx 0%, IL-1B inflam inh 18, DT40 TDP1 no CPT 0%, TDP1 cell CPT -11% and HT1080-NT tox -1%.
Screening C[C@]12C=CC(=O)C=C1CC[C@@H]1C2=CC[C@]2(C)[C@@H](C(=O)CN3CCN(c4cc(N5CCCC5)nc(N5CCCC5)n4)CC3)CC[C@@H]12 returned HT1080 IDH1KD tx -25%, IL-1B inflam inh inconclusive, DT40 TDP1 no CPT 13µM*, TDP1 cell CPT 18µM* and HT1080-NT tox -26%.
`Cc1cccc(C)c1-n1nnnc1C(CCc1ccccc1)N1CCC2(CC1)C(=O)NCN2c1ccccc1` (stereo not drawn) gave HT1080 IDH1KD tx 2%, IL-1B inflam inh 6, DT40 TDP1 no CPT inconclusive, TDP1 cell CPT inconclusive and HT1080-NT tox 1%.
Screening Cc1ccc2cc(C=C(C#N)C#N)c(Cl)nc2c1 returned HT1080 IDH1KD tx -12%, IL-1B inflam inh -96*, DT40 TDP1 no CPT 2.9µM*, TDP1 cell CPT 2.1µM* and HT1080-NT tox -1%.
CN1C(=O)/C(=C/c2ccc(Cl)s2)C(=O)NC1=S was read as HT1080 IDH1KD tx inconclusive, IL-1B inflam inh -97*, DT40 TDP1 no CPT 9.2µM*, TDP1 cell CPT 7.3µM* and HT1080-NT tox inconclusive.
`CCOC(=O)c1ccc(N2C(=O)CC(N3CCC(C#N)(c4ccccc4)CC3)C2=O)cc1` (stereo not drawn) gave HT1080 IDH1KD tx 5%, IL-1B inflam inh 16, DT40 TDP1 no CPT -4%, TDP1 cell CPT 3% and HT1080-NT tox 3%.
`O=C(CCC(=O)N1CCC2(CC1)OCCO2)Nc1nnc(C(F)(F)F)s1` gave HT1080 IDH1KD tx -22%, IL-1B inflam inh 38, DT40 TDP1 no CPT -2%, TDP1 cell CPT -6% and HT1080-NT tox 7%.
CC1([N+](=O)[O-])COP(=O)(NC2CCCC2)OC1 (stereo not drawn) was read as HT1080 IDH1KD tx 13%, IL-1B inflam inh 0, DT40 TDP1 no CPT -1%, TDP1 cell CPT -12% and HT1080-NT tox 19%.
Screening Cc1oc2ccc(O)c(CN3CCCCCC3)c2c1C(=O)Nc1cccc(Cl)c1C returned DT40 TDP1 no CPT 5.8µM* and TDP1 cell CPT 3.7µM*.
Screening CC(C)c1ccc(Cc2cn3cc(-c4cc5ccccc5oc4=O)nc3s2)cc1 returned DT40 TDP1 no CPT 0.18µM* and TDP1 cell CPT 0.26µM*.
`COc1ccc2c3c1O[C@H]1C(=O)CC[C@H]4[C@@H](C2)N(C)CC[C@]314` gave HT1080 IDH1KD tx -3%, IL-1B inflam inh -89*, DT40 TDP1 no CPT inconclusive, TDP1 cell CPT 21% and HT1080-NT tox -5%.
COC(=O)C1=C(c2cccc(C#N)c2)C[C@@H]2CC[C@H]1N2C(=O)N1CCC(C)CC1 was read as HT1080 IDH1KD tx -2%, IL-1B inflam inh -17, DT40 TDP1 no CPT 23µM*, TDP1 cell CPT 16µM* and HT1080-NT tox 15%.
`[Cl-].[Cl-].[Hg+2]` gave DT40 TDP1 no CPT 0.34µM* and TDP1 cell CPT 0.75µM*.
CCCCn1c(O)c(C(C)=NCC2CCCO2)c(=O)[nH]c1=O (stereo not drawn) was read as HT1080 IDH1KD tx inconclusive, IL-1B inflam inh -24, DT40 TDP1 no CPT -9%, TDP1 cell CPT -9% and HT1080-NT tox inconclusive.
C[C@@H]1CN(CCCn2c3ccccc3c3ccccc32)C[C@H](C)N1 was read as DT40 TDP1 no CPT 8.4µM* and TDP1 cell CPT 7.5µM*.
`COc1ccc(-c2c3c(=O)n(C)c(=O)n(C)c3c3n2-c2ccccc2NC3c2ccccc2OC)cc1` (stereo not drawn) gave DT40 TDP1 no CPT 15µM* and TDP1 cell CPT 10µM*.
For O=C(c1cc(-c2ccc(Cl)cc2)n[nH]1)N1CCN(S(=O)(=O)c2ccc(Br)s2)CC1 the results were DT40 TDP1 no CPT 15µM* and TDP1 cell CPT inconclusive.
Screening COc1ccc(NC(=O)CSc2nc(-c3cccs3)cc(C(F)(F)F)n2)cc1Cl returned DT40 TDP1 no CPT 23µM* and TDP1 cell CPT 16µM*.
Screening CC(=NCc1ccco1)c1c(O)n(Cc2ccccc2)c(=O)[nH]c1=O returned HT1080 IDH1KD tx -3%, IL-1B inflam inh -4, DT40 TDP1 no CPT -5%, TDP1 cell CPT -19% and HT1080-NT tox -3%.
For C=CCn1c(O)c(C(C)=NCCc2c[nH]c3ccccc23)c(=O)[nH]c1=O the results were HT1080 IDH1KD tx 20%, IL-1B inflam inh 0, DT40 TDP1 no CPT -8%, TDP1 cell CPT 18% and HT1080-NT tox 27%.
Screening Cc1cc(N(CCCl)CCCl)ccc1C=NNC(=O)Cc1cc(=O)oc2cc(O)ccc12 returned HT1080 IDH1KD tx -22%, IL-1B inflam inh -59*, DT40 TDP1 no CPT inconclusive, TDP1 cell CPT 12µM* and HT1080-NT tox -17%.
